According to PubChem BioAssay AID504332 (National Center for Advancing Translational Sciences (NCATS), 2011):
“And” between values parts separate entries of the source, which are not always exact repeats. Equal values may be shown once. Among all 350,000 compounds or so, about 31,000 (8.9%) were called active. Not shown: some 15% with an inconclusive outcome. Calls follow the shape of the dose curve; as a rule, active = well fitted inhibition curve with a large enough effect; inconclusive = small, poorly fitted or top-dose-only effect; inactive = no such curve, though single readings can be large or run the other way. The list comes from a sample in which actives are over-represented; it also holds similar structures and randomly drawn compounds. The source holds several records for some structures; these can differ, active in one and inactive in another.

molecular target: Histone-lysine N-methyltransferase EHMT2 (Homo sapiens) (UniProt Q96KQ7); assay: qHTS Assay for Inhibitors of Histone Lysine Methyltransferase G9a; settings: G9a H3K9 monomethylation, AlphaScreen, 2 h; series mostly up to 59 µM; activity, negative = inhibition: at the top concentration; also: nearly all actives have a fitted effect of over 75% in size
Sequence (Q96KQ7 913-1193 limits assumed): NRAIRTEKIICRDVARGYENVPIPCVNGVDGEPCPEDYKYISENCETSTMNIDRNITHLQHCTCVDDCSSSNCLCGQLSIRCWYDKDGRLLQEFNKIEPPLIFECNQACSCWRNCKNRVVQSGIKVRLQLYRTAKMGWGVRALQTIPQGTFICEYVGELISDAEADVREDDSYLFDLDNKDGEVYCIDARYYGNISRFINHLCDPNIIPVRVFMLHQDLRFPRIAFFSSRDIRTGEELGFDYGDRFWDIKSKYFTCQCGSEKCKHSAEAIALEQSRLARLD
Method in brief: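 AlphaScreen detection with an anti-monomethyl H3K9 antibody quantified product after a 2 h room-temperature reaction containing 500 nM biotinylated H3K9 peptide, 20 µM SAM and 20 nM enzyme, which had been preincubated 15 min with compound.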
% is scaled to controls: 0 for no effect and ±100 for the full control effect; potency is read from the fitted curve at half-maximal effect.

| SMILES | activity, negative = inhibition | Potency |
| --- | --- | --- |
| Cc1nnc(NC(=O)Nc2ccc(Cl)c(Cl)c2)s1 | -0.92% (inactive) |  |
| CC1=C(C/C=C(\C)CCCC(C)CCCC(C)CCCC(C)C)C(=O)c2ccccc2C1=O (configuration not stated) |  | inactive and 14.1 µM (active) |
| O=C(COC(=O)Cc1c[nH]c2ccccc12)NCCc1ccccc1 | -36.1% [at 102 µM] (inactive) |  |
| COc1ccc(N2C(=O)CC(N3CCC(C(N)=O)CC3)C2=O)cc1 (configuration not stated) |  | 14.1 µM (active) |
| COc1cc(NC(=O)CSC(=S)N2CCCC2)c(OC)cc1Cl | 13.5% [at 2.33 µM] (inactive) |  |
| Cc1ccc(C(=O)NC(=S)NCc2cccnc2)cc1 | -24.2% [at 102 µM] (inactive) |  |
| CCc1noc(C)c1C(=O)Oc1ccc(N(C)S(=O)(=O)c2ccc(C)c(C)c2)cc1 | 15.4% [at 12.7 µM] (inactive) |  |
| COC(=O)c1cc(Oc2ccc(S(=O)(=O)N3CCOCC3)cc2[N+](=O)[O-])cc(C(=O)OC)c1 | 19.1% [at 12.7 µM] (inactive) |  |
| Cc1ccc(-n2ncc3c(N4CCC(C(N)=O)CC4)ncnc32)cc1 | -5.29% (inactive) |  |
| CCCCN(CC)CCCNC(=O)Cn1ncc2c([nH]c3ccc(C)cc32)c1=O | -32.3% (inactive) |  |
| O=C(COC(=O)C1(c2ccc(F)cc2)CCCC1)N1CCNC1=O | 19.8% [at 12.7 µM] (inactive) |  |
| O=C(Nc1ccccc1F)c1ccc(S(=O)(=O)N2CCCCCC2)cc1 | 62.1% [at 12.7 µM] (inactive) |  |
| CC(OC(=O)C1CC(=O)N(Cc2ccccc2)C1)C(=O)Nc1ccccc1[N+](=O)[O-] (configuration not stated) |  | 56.2 µM (active) |
| O=C(O)c1ccc(N/N=C/c2ccc3ncccc3c2)cc1 |  | 10 µM (active) |
| CCOC(=O)c1cccc(NC(=O)C(Cc2ccccc2)NS(=O)(=O)c2cccc3nsnc23)c1 (configuration not stated) | -35.5% (inactive) |  |
| CCC(=O)Nc1ccc(S(=O)(=O)Nc2c(NC)c3ccccc3oc2=O)cc1 | 2.23% (inactive) |  |
| Cc1cccc(-n2ncc(Cl)c(Cl)c2=O)c1 | -6.01% [at 102 µM] (inactive) |  |
| COc1ccc(C(=O)CSc2nc(C)cc(C)n2)cc1[N+](=O)[O-] | 14.2% (inactive) |  |
| Cc1ccc(CN2C(=O)N/C(=C/c3cc(C)n(-c4ccccn4)c3C)C2=O)cc1 | -0.497% (inactive) |  |
| CCn1cc(C(=O)N(C)Cc2ccccc2)c(=O)c2cc(S(=O)(=O)N3CCCCCC3)ccc21 | 10.3% (inactive) |  |
| CC(=O)c1c(C)[nH]c(C(=O)COc2ccc3c(C)cc(=O)oc3c2)c1C | -2.97% [at 12.7 µM] (inactive) |  |

| SMILES | activity, negative = inhibition | Potency |
| --- | --- | --- |
| C=CCC1=C/C(=C\c2c(N)n3nc(CC(=O)N4CCOCC4)sc3nc2=O)C=C(OC)C1=O | -45.8% [at 102 µM] (inactive) |  |
| NC(=O)c1ccc(CN2CCC(Cc3ccccc3)CC2)cc1 | 3.65% [at 102 µM] (inactive) |  |
| CCOC(=O)C1(Cc2ccccc2C)CCCN(C(=O)CCc2c(C)noc2C)C1 (configuration not stated) | 65.5% [at 102 µM] (inactive) |  |
| O=C(Nc1ccc(F)cc1F)c1cnn(-c2ccc(F)cc2)c1-n1cccc1 | -3.52% (inactive) |  |
| CC1CCN(C2=NC(=O)/C(=C/c3ccc(O)cc3)S2)CC1 | 0.648% [at 102 µM] (inactive) |  |
| Cc1cc(C)cc(NC(=O)c2cnc3sc(N4CCCC4)nn3c2=O)c1 | 4.91% (inactive) |  |
| O=C(NCC1CCCO1)c1cc2c([nH]c3ccccc32)c(-c2ccc(F)cc2)n1 (configuration not stated) | 6.78% [at 12.7 µM] (inactive) |  |
| Cc1ccc(NC(=O)c2ccccn2)cc1S(=O)(=O)N1CCOCC1 | 3.07% [at 102 µM] (inactive) |  |
| CCOc1ccc2nc(N3CCCC(C(=O)Nc4cc(C)ccc4C)C3)sc2c1 (configuration not stated) | -27.6% (inactive) |  |
| O=C1c2ccccc2C(Nc2ccc3c(c2)OCCO3)N1Cc1ccco1 (configuration not stated) |  | 39.8 µM (active) |
| CCc1cc2c(cc3c(=O)n(CC(=O)NCc4cccc(Cl)c4)nc(CC)n32)s1 | -7.4% (inactive) |  |
| CCOC(=O)c1ccc(NC(=O)Cn2cc(S(=O)(=O)Cc3ccccc3F)c3ccccc32)cc1 | -3.92% (inactive) |  |
| CC1CCCN(c2nc3c(S(=O)(=O)c4ccc(C(C)C)cc4)nnn3c3ccsc23)C1 (configuration not stated) | 6.43% (inactive) |  |
| O=C(Nc1ccc(NC(=O)c2ccc3c(c2)OCO3)cc1)c1cccc(Cl)c1 | 0.511% [at 12.7 µM] (inactive) |  |
| CCC(c1nnnn1Cc1ccccc1)N(Cc1cc2cc(OC)ccc2[nH]c1=O)CC1CCCO1 (configuration not stated) | -31.1% [at 12.7 µM] (inactive) |  |
| CCN(CC)CCn1c2c(c(SCC(=O)Nc3nc4ccccc4s3)nc1=O)CCCC2 | 5.88% [at 0.501 µM] (inactive) |  |
| CCSc1nc(-c2ccc(OC)cc2)cc(-c2ccc(OC)cc2)c1C#N | 9.7% [at 102 µM] (inactive) |  |
| COc1ccccc1OCC(=O)Nc1ccccc1C(=O)NC1CC1 | -4.61% [at 0.501 µM] (inactive) |  |
| NS(=O)(=O)c1ccc(NC(=S)NNC(=O)c2cccs2)cc1 |  | 8.91 µM (active) |
| Cc1ccnc(N2C(=O)c3ccccc3C2Nc2ccc3c(c2)OCCO3)c1 (configuration not stated) |  | 79.4 µM (active) |
| Cc1ccc(OCCSc2nc(-c3cccs3)nc3cc(=O)[nH]n23)cc1Cl | 13% (inactive) |  |

| SMILES | activity, negative = inhibition | Potency |
| --- | --- | --- |
| CN(CC(=O)Nc1cccc(C(F)(F)F)c1)S(=O)(=O)c1cccs1 | -7.08% (inactive) |  |
| Cc1ccccc1OCC(=O)Nc1nnc(S(=O)(=O)N2CCCC2)s1 |  | 2.24 µM (active) |
| CC(C)Sc1oc(-c2cccs2)nc1S(=O)(=O)c1ccc(Cl)cc1 | 12.9% (inactive) |  |
| COc1ccc(C=C(C#N)C#N)c(CSc2ccccn2)c1 | 1.76% [at 102 µM] (inactive) |  |
| COc1cccc(CNC(=O)COC(=O)CN2C(=O)NC3(CCCCC3C)C2=O)c1 (configuration not stated) | 7.7% [at 12.7 µM] (inactive) |  |
| O=C(Nc1ccc(OC(F)(F)F)cc1)C1CCCN(S(=O)(=O)c2ccc(Br)s2)C1 (configuration not stated) | 14.2% (inactive) |  |
| CCCC1=Nc2cc(C(=O)NCCN3CCCC3)ccc2Sc2ccccc21 |  | 79.4 µM (active) |
| CCOc1ncccc1C(=O)OCC(=O)N1c2ccccc2CC1C (configuration not stated) | 19% (inactive) |  |
| COc1ccc(N2C(=O)C3CCCN3C2c2cccs2)cc1 (configuration not stated) | 14.2% [at 102 µM] (inactive) |  |
| Cc1ccc(C2CC(c3cccc(C)c3)n3nc(N)nc3N2)cc1 (configuration not stated) | 11.8% [at 102 µM] (inactive) |  |
| COc1ccc(CCNC(=O)Cn2c(=O)n(-c3ccccc3)c(=O)c3c(C)c(C)sc32)cc1OC | -27% (inactive) |  |
| Cc1ccccc1CN1C(=O)c2ccccc2Sc2ccc(C(=O)NCCCN3CCOCC3)cc21 | -26.2% (inactive) |  |
| COc1ccc(Cl)cc1S(=O)(=O)N1CCC(c2ccncc2)CC1 | 6.73% (inactive) |  |
| CC1(C)O[C@@H]2[C@H](O1)[C@@H](COS(=O)(=O)O)O[C@H]2n1cnc2c(=O)[nH]cnc21 | 9.85% [at 2.33 µM] (inactive) |  |
| C#CCOCCOCCOCCNc1nc(N2CCN(C(=O)[C@H](C(C)C)n3cc(CCO)nn3)CC2)nc(N2CCN(C(=O)[C@H](C(C)C)n3cc(CCO)nn3)CC2)n1 |  | 44.7 µM (active) |
| N#CCCN1CCN(S(=O)(=O)c2ccc(S(=O)(=O)N3CCCC3)cc2)CC1 | 1.44% (inactive) |  |
| Cc1ccc(S(=O)(=O)N2CCN(C)CC2)cc1C(=O)NC1CCCCC1 | 107% [at 102 µM] (inactive) |  |
| CCCNC(=O)C1CCC(Cn2c(=O)c3sccc3n(Cc3ccccc3F)c2=O)CC1 (configuration not stated) | 9.39% (inactive) |  |
| Cc1ccc([N+](=O)[O-])cc1S(=O)(=O)N1CCCN(C)CC1 |  | 56.2 µM (active) |
| O=C(N/N=C/c1ccc(Cl)c(Cl)c1)c1ccc2nc[nH]c2c1 | -14% [at 102 µM] (inactive) |  |
